Screening data from PubChem.
Rab9 prom act: qHTS Assay for Rab9 Promoter Activators; Huh7 Rab9 promoter-luciferase reporter, luminescence, 24 h; actives 2.8% (n = 320,000); AID 485297, 2010; Potency, µM (titrated, usually from 9.22 µM), inactives show at the highest dose activation, negative = inhibition, most hits filed as activators; further: % of control where 0% means no effect; nearly all actives have a fitted effect of over 60% in size
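Steps: seed 1500 Huh7 Rab9-luc cells per well, rest 2 h at 37 °C; add compound in DMSO; incubate 24 h; add luciferase reagent, 10 min ambient; read luminescence.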
ELG1 genotox: qHTS screen for small molecules that induce genotoxicity in human embryonic kidney (HEK293T) cells expressing luciferase-tagged ELG1; HEK293T ELG1-luciferase reporter, luminescence, 16 h; AID 504466, 2011; Potency, µM (series often up to 46 µM), without a hit: at the top dose activity change, positive = activation, most hits filed as activators; actives 1.3% (n = 330,000); further: % of control where 0% means no effect; nearly all actives have a fitted effect of over 60% in size
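HEK293T cells expressing luciferase-tagged ELG1 were treated with compound or DMSO for 16 hr at 37°C. Luciferase activity was then read after 30 min with ONE-Glo at room temperature; rising signal flags genetic stress.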
SMN2 splice up: qHTS Assay for Enhancers of SMN2 Splice Variant Expression | HEK293 SMN2-luciferase splicing reporter, luminescence, 30-36 h | Potency, µM (series often up to 46.1 µM), without a hit: at the highest dose activity change, positive = activation, most hits filed as activators | actives 2.8% (n = 210,000) | AID 1458, 2008; further: % of control where 0% means no effect; nearly all actives have a fitted effect of over 55% in size
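HEK293 cells carry an SMN2 minigene-luciferase reporter in which exon 7 inclusion puts luciferase in frame. Cells were seeded at 2000 cells/well, attached for 10-12 hours, then exposed to compounds for 30-36 hours at 37C before ONE-Glo luminescence.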
FLuc modulator: qHTS profiling assay for firefly luciferase inhibitor/activator using purifed enzyme and Km concentrations of substrates (counterscreen for miR-21 project); actives 6.9% (n = 360,000); Luciferin 4-monooxygenase (Photinus pyralis), P08659; purified FLuc, Km substrates, luminescence inhibition; Potency, µM (top dose mostly 57.5 µM), inactives show at the top dose activity change, negative = inhibition, most hits filed as inhibitors;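 further: plate controls were vehicle for no effect and reference inhibitor for full effect; nearly all actives have a fitted effect of over 55% in size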
Target sequence (P08659 whole entry, looked up): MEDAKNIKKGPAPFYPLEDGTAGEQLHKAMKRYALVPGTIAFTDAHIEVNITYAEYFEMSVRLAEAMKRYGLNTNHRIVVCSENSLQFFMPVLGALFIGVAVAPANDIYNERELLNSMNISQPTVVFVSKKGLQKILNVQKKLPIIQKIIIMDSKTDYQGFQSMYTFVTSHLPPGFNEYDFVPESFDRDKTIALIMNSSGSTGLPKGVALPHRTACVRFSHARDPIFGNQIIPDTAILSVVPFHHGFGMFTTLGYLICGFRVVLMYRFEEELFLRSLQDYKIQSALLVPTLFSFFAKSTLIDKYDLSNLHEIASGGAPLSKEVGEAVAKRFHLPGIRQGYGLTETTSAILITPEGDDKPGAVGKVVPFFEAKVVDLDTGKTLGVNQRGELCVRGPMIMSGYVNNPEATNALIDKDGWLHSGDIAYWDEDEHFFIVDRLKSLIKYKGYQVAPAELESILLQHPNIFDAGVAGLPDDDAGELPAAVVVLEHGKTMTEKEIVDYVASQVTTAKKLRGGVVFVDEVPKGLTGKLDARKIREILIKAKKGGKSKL
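Biochemical qHTS of compounds, final roughly 60 µM downward over six points, against 10 nM purified firefly luciferase using Km concentrations of substrates (10 uM D-luciferin, 10 uM ATP) in Tris acetate pH 7.5 buffer; luminescence output.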
NPC1 prom act: qHTS Assay for NPC1 Promoter Activators; Huh7 NPC1 promoter luciferase reporter, 24 h; Potency, µM (top dose mostly 9.22 µM), inactives show at the top dose activation, hits mostly activators; actives 2.4% (n = 320,000); further: % of control where 0% means no effect; nearly all actives have a fitted effect of over 60% in size
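Huh7 cells stably carrying NPC1 promoter–luciferase, plated in Opti-MEM with 10% FBS for 2 h, were exposed to compound in DMSO for 24 h at 37 °C; luciferase reagent was added for 10 min and luminescence read.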
KinaseGlo FLuc: Counterscreen for Luciferase (Kinase-Glo TM) Inhibition; Luciferin 4-monooxygenase (Photuris pensylvanica), Q27757; Kinase-Glo luciferase, ATP luminescence, 8 min; Potency, µM (series often up to 38.3 µM), without a hit: at the highest dose activity change, negative = inhibition, usual class: inhibitors; actives 0.28% (n = 200,000); AID 1379, 2008; further: on the % scale 0 is the no-effect control and ±100 the full control effect; nearly all actives have a fitted effect of over 60% in size
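Recombinant Kinase-Glo luciferase, 10 uM ATP (linear range), luciferin; imidazole pH 7.2 / KCl / MgCl2 / Tween / BSA buffer; 8 min RT; luminescence.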
Numbers without * were called inactive; ? = inconclusive; · = no result shown; [ ] = another dose, or the depositor's remark. Only some compounds are listed: those with a hit (about 7.4% of all), similar ones and a draw of the others. The call rests on the fitted dose curve; in most records, active means well fitted curve in the direction sought with a large enough effect; inconclusive means small, poorly fitted or top-dose-only effect, or another doubt; inactive means no such curve, though single readings can be large; an effect the other way counts as inactive or inconclusive. Potency means the concentration at half of the fitted maximal effect.

SMILES	Rab9 prom act	ELG1 genotox	SMN2 splice up	FLuc modulator	NPC1 prom act	KinaseGlo FLuc
Nc1c(C(=O)N/N=C/c2cccnc2)cnn1-c1ccccc1	14%	5%	·	?	17%	-20%
O=C(Nc1c(C(=O)Nc2ccc(F)cc2)oc2ccccc12)c1cc2ccccc2o1	·	·	2%	2.7µM*	·	·
CCCC1Oc2ccccc2C(=O)N(CC(=O)c2ccc3c(c2)OCCO3)C1=O (configuration not stated)	?	?	·	6µM*	30%	·
CC(=O)Nc1ccc(-c2csc(Nc3cccc(C)n3)n2)cc1	1.6µM*	16%	·	9.5µM*	1.8µM*	-2%
CC(=O)Nc1ccc(NC(=O)c2cnn(-c3ccccc3)c2C2CCN(C(=O)OC(C)(C)C)CC2)cc1	·	·	-1%	-2%	·	·
COc1cc(/C=N/NC(=O)c2ccc(F)cc2)ccc1OC(=O)c1ccco1	-3%	6%	5%	?	6%	-3%
COC(=O)[C@H](Cc1ccccc1)NC(=O)O[C@@H]1C(=O)c2ccc(OC)cc2O[C@H]1c1ccc2c(c1)OCO2	·	·	-8%	·	·	2%
COc1cc(N=c2ssnc2Cl)cc(OC)c1	-2%	-5%	-22%	?	0%	-8%
CC(c1ccco1)N(C(=O)COc1ccc(Cl)cc1Cl)c1ccccn1 (configuration not stated)	?	2.3µM*	14%	4.3µM*	24%	-5%
CC1(C)CC(=O)C(C(c2ccncc2)C2C(=O)CC(C)(C)CC2=O)C(=O)C1	-2%	0%	-3%	2%	2%	-3%
CC(=O)c1cccc(Nc2nc(-c3cccnc3)cs2)c1	?	7%	·	11µM*	3.5µM*	·
Cc1ccc(-n2c(=O)c3c(cnn3C)n(CC(=O)Nc3cccc(C)c3)c2=O)cc1	·	·	3%	-12%	·	·
COc1cc(/C=N/NC(=O)Cc2csc(N3CCOCC3)n2)cc(OC)c1O	0%	0%	6%	15µM*	0%	-5%
COc1ccc(-c2nc(-c3ccccc3)c(NC(C)C)o2)cc1	·	·	6%	·	·	-1%
Cc1ccc(-c2cc(C(=O)N3CCN(c4ccccc4O)CC3)c3ccccc3n2)cc1	?	-1%	·	2.4µM*	?	·
CN1C(=O)/C(=C/C=C2\SCCN2C)N(C)C1=S	2.5µM*	15µM*	?	17µM*	3.2µM*	?
CC(=O)c1cccc(N=Nc2c(-c3ccccc3)[nH]n(-c3ccccc3)c2=O)c1	-7%	-8%	-16%	?	-7%	-3%
Clc1ccc2nc(NCc3ccccc3)c3nncn3c2c1	·	·	16%	1%	·	·
COc1ccc(OC)c(NC(=O)C2CCC(CNc3c(N4CCC(C)CC4)c(=O)c3=O)CC2)c1 (configuration not stated)	-8%	27%	16µM*	1%	-5%	1%
CC(=O)c1sc(NC(=O)c2c(F)cccc2F)nc1C	-6%	8%	11%	-14%	-1%	-2%
NC(N)=NCCC[C@H](NC(=O)CC1(CC(=O)N2CCN(C3c4ccccc4NC(=O)c4ccccc43)CC2)CCCC1)C(=O)NCCn1c(=O)n(-c2ccccc2)n(-c2ccccc2)c1=O (some centres not stated)	·	·	12%	·	·	-3%
COc1ccc2nc(SCC(=O)/C(C#N)=C(\C)N)[nH]c2c1	0.63µM*	?	·	8.5µM*	1.1µM*	·
CCc1nc(C)cn1S(=O)(=O)c1ccc(Cl)c(Cl)c1OC	·	·	-76%	-2%	·	·
Cc1cc(OCc2cc(C(=O)N(C)CC3CCOCC3)no2)cc(C)c1Cl	20%	8%	·	?	27%	·
Cc1ccc2nc(-c3ccccc3)cc(C(=O)NCCCn3ccnc3)c2c1	0%	-2%	·	21µM*	1%	0%
SMILES	Rab9 prom act	ELG1 genotox	SMN2 splice up	FLuc modulator	NPC1 prom act	KinaseGlo FLuc
CCOC(=O)c1cc(-c2ccc(OC)cc2)nn1Cc1ccccc1	·	·	20%	7.6µM*	·	·
CCC(C)c1ccc(NC(=O)Nc2cnccn2)cc1 (configuration not stated)	?	?	·	6.7µM*	-6%	·
CCOC(=O)c1cc2c(=O)c3cc(C)ccc3oc2nc1C	3.2µM*	?	·	1.9µM*	2.8µM*	·
CCc1ccc(S(=O)(=O)Nc2ccc(-c3ccc(N4CCCC4)nn3)cc2)cc1	·	·	·	1%	·	·
O=C(Nc1ccc(OC(F)(F)F)cc1)C1=NCCN1	2%	10%	2%	6.7µM*	?	-6%
O/C(=C\c1ccc2ccccc2n1)c1ccncc1	1.4µM*	?	·	2.4µM*	2.5µM*	·
COc1ccc(-c2nn(-c3ccc(F)cc3F)c3c2cnc2ccc(F)cc23)cc1	·	·	·	0%	·	·
Cc1ccc(C2=NC(c3ccccc3)=Nc3ccc(Cl)cc3N2)cc1	·	·	-5%	11µM*	·	·
Nc1cc(N)nc(SCCc2ccccc2)n1	16%	?	·	?	22%	·
CNc1nnc(SCC(=O)c2cc(C)n(C3CC3)c2C)s1	3.5µM*	?	·	·	?	·
Clc1ccc(/C=N/N2CCCCC2)cc1	22%	12%	·	11µM*	12%	·
O=c1oc2cc(O)ccc2cc1-c1ccccc1	4%	?	·	24µM*	?	·
CCOc1ccccc1NC(=O)CCCc1nc(-c2ccccc2Cl)no1	·	·	7%	-11%	·	·
Cc1ccc2nc(-c3ccc(O)c(O)c3)cn2c1	8%	?	·	3.4µM*	?	·
COc1ccc(/C=C(/CC(=O)Nc2ccccc2)c2nc3ccccc3s2)cc1	27%	9%	-22%	21µM*	13%	-4%
COc1ccc(N=Cc2c(O)cc(C)oc2=O)cc1	1%	6%	2%	12µM*	-6%	-16%
O=C(Cc1ccc([N+](=O)[O-])cc1)NNC(=O)c1ccc2c(c1)OCO2	3%	10%	·	6%	1%	·
Nc1nnc(SCCCOc2ccc(F)cc2)s1	3%	-5%	·	15µM*	-4%	·
O=C(c1ccc2c(c1)CCN2S(=O)(=O)c1ccc(Cl)cc1)N1CCN(c2ccc(F)cc2)CC1	·	·	-50%	1%	·	·
CCC(NC(=O)c1ccccc1NC(=O)c1ccc(C)cc1)C(=O)O (configuration not stated)	20%	?	2%	13µM*	10%	-7%
CCCOc1ccc(OCCSc2nnc(N)s2)cc1	?	13µM*	?	4.8µM*	?	-3%
C=CCC(C)(Nc1ccccc1)C(=O)OCC (configuration not stated)	·	·	8%	·	·	0%
Cc1ccc(NC(=O)c2cnn(-c3ccccc3)c2C)c(C)c1	3.2µM*	?	·	12µM*	2.5µM*	·
CCOc1cccc(/C=N/NC(=O)c2cccnc2)c1O	-11%	?	·	19µM*	-21%	·
